Data reported in PubChem BioAssay (NCI).
This is part of a sample that, as a whole, favours compounds with a hit. Of some 83,000 tested, about 20% had one in any assay.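 Testing used 96-well plates and a 48-hour single-concentration exposure. Example: -40 means 40% of the starting cells died.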 Values without a mark were called inactive. Active and inactive are the calls of the source. The calls were made as follows: active = growth percent below 10; inactive = the rest.

How the values were obtained:
Assay in all cases: NCI-60 one-dose screen, 48 h (100 = growth as untreated, 0 = no growth, -100 = all killed)
Conditions in all cases: 10 µM unless noted
SK-MEL-2 melanoma = system: SK-MEL-2 melanoma
SN12C renal = system: SN12C renal
UO-31 renal = system: UO-31 renal
TK-10 renal = system: TK-10 renal
ACHN renal = system: ACHN renal
CAKI-1 renal = system: CAKI-1 renal
A498 renal = system: A498 renal
CCRF-CEM leukemia = system: CCRF-CEM leukemia
MOLT-4 leukemia = system: MOLT-4 leukemia
SR leukemia = system: SR leukemia
RPMI-8226 leukemia = system: RPMI-8226 leukemia
OVCAR-8 ovarian = system: OVCAR-8 ovarian
OVCAR-5 ovarian = system: OVCAR-5 ovarian
OVCAR-4 ovarian = system: OVCAR-4 ovarian
SK-OV-3 ovarian = system: SK-OV-3 ovarian
IGROV1 ovarian = system: IGROV1 ovarian
OVCAR-3 ovarian = system: OVCAR-3 ovarian
HS 578T breast = system: HS 578T breast
NCI/ADR-RES ovarian = system: NCI/ADR-RES ovarian
EKVX NSCLC = system: EKVX NSCLC

| Structure (SMILES) | growth (SK-MEL-2 melanoma) | growth (SN12C renal) | growth (UO-31 renal) | growth (TK-10 renal) | growth (ACHN renal) | growth (CAKI-1 renal) [%] | growth (A498 renal) | growth (CCRF-CEM leukemia) | growth (MOLT-4 leukemia) | growth (SR leukemia) | growth (RPMI-8226 leukemia) | growth (OVCAR-8 ovarian) | growth (OVCAR-5 ovarian) | growth (OVCAR-4 ovarian) | growth (SK-OV-3 ovarian) | growth (IGROV1 ovarian) | growth (OVCAR-3 ovarian) | growth (HS 578T breast) | growth (NCI/ADR-RES ovarian) | growth (EKVX NSCLC) |
| --- | --- | --- | --- | --- | --- | --- | --- | --- | --- | --- | --- | --- | --- | --- | --- | --- | --- | --- | --- | --- |
| Nc1c(C(=O)Nc2cccc(Cl)c2Cl)sc2nc3c(cc12)C(=O)CCC3 | 38% | 86.8% | 78.8% | 81.9% | 98.1% | 79 | -3.22% (active) | 86.2% | 106% | 95.6% | 102% | 114% | 99.1% | 104% | 24.2% | 72.8% | 95.6% | 88.2% | 73.4% |  |
| CC/C=C\C/C=C\C[C@H]1C/C=C2/C(=O)C=C[C@H]2C/C=C\CCC(=O)O1 | 7.15% (active) | -10.2% (active) | -51.7% (active) | 2.67% (active) | -63.5% (active) |  | 77.7% | 3.86% (active) | -3.06% (active) | 4.9% (active) | 4.52% (active) | 0.0569% (active) | 25.4% | 42.6% | 31.3% | 3.81% (active) | -12.1% (active) | 40.2% | 17.9% | 18.3% |
| CCC#CC[C@H]1C/C=C2/C(=O)C=C[C@@H]2C/C=C\CCCC(=O)O1 | 8.9% (active) | 0.755% (active) | -82.7% (active) | -1.68% (active) | -86.8% (active) |  | 46.5% | 9.12% (active) | 7.42% (active) | 5.38% (active) |  | 13.6% | 18.4% | 40.1% | 26.5% | 7.74% (active) | 6.81% (active) | 40.2% |  | 23.7% |
| COC12CC(=O)C(C(C)=O)=C(O)C1(C)c1c(O)c(C)c(O)c(C(C)=O)c1O2 (stereo not given) | 41.9% | 49.1% | 48.9% | 78.4% | 77.9% | 71.5 | 61.1% | 47.2% | 75.3% | 69.9% | 44.5% | 58.7% | 99.7% | 85.9% | 104% | 68.9% | 59.2% | 75.4% |  |  |
| CC/C=C\C[C@H]1C/C=C2/C(=O)C(Cl)=C[C@@H]2C/C=C\CCCC(=O)O1 | -44.1% (active) | -1.11% (active) | -93.8% (active) | -55.3% (active) | -64.6% (active) |  | -68.3% (active) | -19.1% (active) | -9.42% (active) | -2.48% (active) | -14.1% (active) | 3.57% (active) | -25% (active) | -37.8% (active) | -6.42% (active) | -41.7% (active) | -96.1% (active) | 17.6% | 6.27% (active) | -82% (active) |
| CCN1C(=O)N(CC)C2C1NN=c1s/c(=C3\C(=O)N(C4CCCC4)c4ccccc43)c(=O)n12 (stereo not given) | 41.3% | 31.6% | 37.2% | 24.4% | 31.9% | 32.1 |  |  | 7.37% (active) | 0.0502% (active) | -0.279% (active) | 23% | 49.7% | 46.1% |  | 31.9% | -35.3% (active) | -7.85% (active) | -22.8% (active) | 56.1% |
| COc1ccc(C2=NN(c3ccc(S(N)(=O)=O)cc3)C(c3cn(-c4ccccc4)nc3-c3ccc(Cl)cc3)C2)cc1 (stereo not given) | 94.7% | 96.7% | 60.5% | 90.6% | 95.4% | 90.9 | 76.4% | 73.3% | 69.2% | 77.9% | 78% | 91.1% | 114% | 107% | 97.7% | 105% | 92.4% | 109% |  |  |
| c1ccc2c(c1)Oc1ccccc1C2C1c2ccccc2Oc2ccccc21 | 92.6% | 101% | 73.5% | 93.4% | 87.7% |  | 91.8% | 98.3% | 79.5% | 86.3% | 103% | 101% | 89.7% | 84% | 105% | 91.5% | 98.4% | 99.6% | 95.3% | 84.9% |
| CC[C@H](C)[C@@H]1NC(=O)[C@H]([C@@H](C)O)NC(=O)C(Cc2ccccc2)NC(=O)[C@@H]2CCCN2C(=O)C(C(C)C)NC(=O)C(Cc2ccccc2)NC(=O)CNC(=O)[C@@H]2CCCN2C1=O (stereo not given in full) | 88.9% | 72.5% | 36.8% | 116% | 58.7% | 37.6 | 26.1% | 20% | 7.99% (active) | 20.1% | 7.56% (active) | 68.3% | 89.9% | 60% | 78.4% | 63.6% | 57.6% | 59.2% | 64.5% |  |
